# Laboratory results taken from ChEMBL document CHEMBL3433997, “St. Jude Leishmania screening dataset” (2016).
# Columns and labels:
# Format in all cases: functional
# [1] = target: Solute carrier family 2, facilitated glucose transporter member 1 (Homo sapiens) (UniProt P11166); assay: ST_JUDE_LEISH: Cytotoxicity at 2uM final concentration against transgenic Leishmania Mexicana promastigotes LmGLUT1 that are glucose transport deficient and complemented with the human glucose transporter GLUT1. Activity is measured by DNA content using SYBR green in vitro
# [2] = target: Hexose transporter 1 (Plasmodium falciparum) (UniProt O97467); assay: ST_JUDE_LEISH: Cytotoxicity at 2uM final concentration against transgenic Leishmania Mexicana promastigotes LmPfHT that are glucose transport deficient and complemented with the Plasmodium falciparum hexose transporter. Activity is measured by DNA content using SYBR green in vitro
# [3] = target: Glucose transporter (Leishmania mexicana) (UniProt O61059); assay: ST_JUDE_LEISH: Cytotoxicity at 2uM final concentration against transgenic Leishmania Mexicana promastigotes LmGT2 that are glucose transport deficient and complemented with the L. Mexicana glucose transporter 2. Activity is measured by DNA content using SYBR green in vitro
# Chain of Solute carrier family 2, facilitated glucose transporter member 1 (Homo sapiens) (P11166 whole entry): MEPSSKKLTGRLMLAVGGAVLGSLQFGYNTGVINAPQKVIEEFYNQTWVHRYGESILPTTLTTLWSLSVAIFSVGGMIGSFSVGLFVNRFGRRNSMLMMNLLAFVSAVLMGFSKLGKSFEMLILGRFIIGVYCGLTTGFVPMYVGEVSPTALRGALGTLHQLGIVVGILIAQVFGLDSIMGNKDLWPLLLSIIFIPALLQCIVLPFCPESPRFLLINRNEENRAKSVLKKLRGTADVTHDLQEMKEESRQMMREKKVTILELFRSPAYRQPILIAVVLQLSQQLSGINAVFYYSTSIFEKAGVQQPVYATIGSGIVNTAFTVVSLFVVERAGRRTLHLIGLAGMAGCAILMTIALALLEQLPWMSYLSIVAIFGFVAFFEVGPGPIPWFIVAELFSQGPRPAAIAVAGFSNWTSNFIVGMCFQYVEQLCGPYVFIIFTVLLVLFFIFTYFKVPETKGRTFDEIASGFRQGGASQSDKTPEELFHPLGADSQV
SMILES,inhibition [1],inhibition [2],inhibition [3]
CN(C)S(=O)(=O)c1ccc(N2CCN(CCC3(c4cccc(F)c4)CCN(C(=O)C(C)(C)C)CC3)CC2)c2nonc12,9.09%,8.17%,2.89%
O=C(Nc1ccc(-c2cccc(-c3nc4cc(F)ccc4[nH]3)c2)cc1)c1cnn2cccnc12,2.14%,3.22%,0.84%
Cn1ncc2ccc(Nc3nccc(-c4ccc5c(c4)c(N)nn5C)n3)cc21,93.3%,97.5%,93.8%
Cc1cnc(N2CCN(CCCN3CCCC3)CC2)nc1Oc1ccc(-n2ccnc2)cc1,2.28%,2%,3.96%
CCOc1cc(C(=O)Nc2ccc3nc(N4CCCCC4)cc(C)c3c2)cc(OCC)c1OCC,4.92%,4.24%,3.07%
CCc1ccc2nc(-c3ccc(F)cc3)nc(SCC(=O)Nc3sc(C)c(C)c3C#N)c2c1,5.67%,7.28%,5.07%
COC(=O)c1ccc(Nc2nccc(Nc3ccc(Oc4ccccc4)cc3)n2)cc1,5.22%,9.95%,2.57%
Cc1cccc(C(=O)NC(NC(=S)Nc2ccc([N+](=O)[O-])cc2)C(Cl)(Cl)Cl)c1 (centres undefined),3.68%,3.52%,-0.6%
COc1ccccc1CCNc1nc(C)cc(N[C@@H](Cc2ccccc2)C(=O)NCCOc2ccccc2)n1,1.72%,1.1%,-2.09%
CN(C)c1ccc(CN2CCC(NC(=O)c3ccc(-c4ccccc4Cl)s3)CC2)cc1,2.51%,1.07%,1.76%
Cc1c2c(nn1-c1ccccc1)C(c1ccccc1)N(c1ccccc1)C2=O (centres undefined),-0.43%,0.43%,0.75%
Cc1[nH]c(C)c(Cc2ccc(Oc3ccc(OC(F)(F)F)cc3)cc2)c(=O)c1Br,-0.67%,-0.95%,-3.03%
Cc1ccccc1C1CCN(c2ccc(NC(=O)c3ccc(Cl)nc3)cc2)CC1,3.34%,-3.74%,3.84%
O=c1cc(NCCNCc2cccc(-c3ccccc3)c2)[nH]c2ccccc12,4.41%,-0.15%,1.64%
Cc1cc(-c2ccnc(Nc3cccc(C#N)c3)n2)cc(C)c1O,13.8%,16%,7.83%
CN1CCN(CCCCNc2c3ccccc3nc3ccccc23)CC1,23%,11.7%,14.6%
COc1cc(Cc2cnc(NCCN3CCNCC3)nc2N)ccc1OCc1ccc(C(F)(F)F)cc1,3.49%,4.49%,6.93%
COc1cc(OC)c2c(C)cc(NCCCn3ccnc3)nc2c1,2.59%,3.68%,0.88%
Cc1[nH]c(C)c(-c2ccc(OCCn3cnc(Cl)c3Cl)cc2)c(=O)c1Br,-1.35%,-0.56%,-0.52%
CN1CCC(OC(=O)c2cc3cc(-c4ccccc4)ccc3n2S(=O)(=O)c2ccccc2)CC1,1.64%,0.71%,3.61%
CCCCCCNC(=O)C1Cc2c([nH]c3ccc(C)cc23)C2(CCN(CCc3ccccc3)CC2)N1 (centres undefined),0.36%,1.61%,3.44%
CC1CC(NCCCNc2cc(=O)c3ccccc3[nH]2)c2c1cc(Cl)c(Cl)c2Cl (centres undefined),-1.8%,-2.9%,2.54%
CCCc1cc(C)ccc1OCCCON1C(N)=NC(N)=NC1(C)C,31.1%,45.5%,25.9%
O=C(Nc1ccc(Cl)cc1)Nc1ccc2nonc2c1,0.79%,1.43%,0.9%
NC1=NC(Cc2ccccc2)(c2ccncc2)C(=O)N1CCCc1ccccc1 (centres undefined),3.32%,3.32%,2.03%

SMILES,inhibition [1],inhibition [2],inhibition [3]
O=C(NCc1cccc(F)c1)Nc1cccc(-c2ccc(-c3nc4cc(C(F)(F)F)ccc4[nH]3)cc2)c1,0.26%,1.57%,0.07%
Cc1nc(-c2nc(NCc3ccc4c(c3)OCO4)ncc2-c2ccsc2)sc1C,-0.05%,-0.48%,0.68%
N#Cc1ccc(NC(=O)c2ccc(Cc3ccc4c(c3)CCN(C3CCC3)CC4)cn2)cc1,9.64%,10.6%,10.4%
CCOc1ccc2nc(N(CCCn3ccnc3)C(=O)C=Cc3cccs3)sc2c1,3.54%,2.73%,-8.76%
COc1cccc(Nc2nc(N)c3ccccc3n2)c1,22.4%,18.8%,7.62%
COc1cccc(CC(=O)N2CCC(n3c(C)nc4ccc(C)cc43)CC2)c1,1.58%,1.46%,1.1%
CC(C)CCNC(=O)C1Cc2c([nH]c3cc(Cl)ccc23)C2(CCN(CCc3ccccc3)CC2)N1 (centres undefined),1.75%,2.24%,0.76%
Cc1noc(C)c1-c1cccc(CNCc2cccc(-c3ccc(-c4nc5cc(C(F)(F)F)ccc5[nH]4)s3)c2)c1,0.65%,7.93%,5.87%
CCNc1nc(OCC(F)(F)F)nc(N(c2ccccc2)c2ccccc2)n1,0.4%,1.48%,1.04%
CCc1c(CCNCCCCCCNCc2ccc3c(c2CC)OCO3)ccc(OC)c1OC,10.6%,0.77%,4.01%
CCCC(C)NC(=O)C(N)Cc1cccc(I)c1 (centres undefined),1.78%,-1%,1.85%
O=c1cc(NCCCNCc2cccc(OC(F)(F)C(F)F)c2)[nH]c2ccccc12,6.11%,7.27%,5.78%
c1ccc(CCNCc2ccc(-c3cccc(-c4nc5ccccc5[nH]4)c3)cc2)nc1,3.95%,3.7%,3.79%
CCC[C@@H]([C@@H](CC1CCCCC1)C(=O)N[C@H](C(=O)Nc1nccs1)[C@H](C)O)N(O)C=O,1.07%,1.35%,2.03%
N#Cc1ccc2c(c1)CCN(CCC1CCC(NC(=O)/C=C/c3ccc4[nH]ccc4c3)CC1)CC2 (centres undefined),1.65%,0.57%,0.13%
CC1(C)CCNc2cc(NC(=O)c3ccc(-c4ncccc4C(F)(F)F)cc3)ccc21,2.63%,1.14%,0.73%
CCCCCCCCc1nc(C)c(Br)c(O)c1Br,3.91%,5.98%,0.8%
Cc1[nH]cnc1CSCCNC(=N)NCCCCCCCCNC(=N)NCCSCc1nc[nH]c1C,-1.07%,0.71%,-0.05%
CN(C)c1ccc(Br)c(Br)c1,3.2%,4.63%,-1.28%
CC(C)N1CCN(C(CN2CCN(CCCOc3ccccc3-c3ccccc3)CC2)c2ccc(F)cc2)CC1 (centres undefined),6.32%,5.02%,5.95%
O=C(Nc1ccc(Cl)cc1)Nc1cccc(-c2ccc(-c3nc4ccccc4[nH]3)cc2)c1,2.09%,1.83%,1.94%
CCCCCCN1CCCN(Cc2ccc(C(=O)Nc3ccc(CCC)cc3)cc2)CC1,9.31%,7.71%,7.37%
CN(C)CCNC(=O)NC1CN(c2ncnc3cc(-c4ccccc4)sc23)C1,5.45%,4.29%,4.03%
CCN1CCC(N(Cc2ccc(-c3ccc(Cl)cc3)cc2)C(=O)Cn2c(CCc3cccc(F)c3F)cc(=O)c3ccccc32)CC1,9.18%,5.52%,7.94%
Cc1c(Cl)cccc1S(=O)(=O)Nc1cccc(CCN2CCC(N3CCCCC3)CC2)c1,2.7%,4.32%,2.25%

SMILES,inhibition [1],inhibition [2],inhibition [3]
CC(C)(C)c1ccc(OC(=O)c2ccc(NC(=O)N[C@@H](Cc3ccc(O)cc3)C(=O)NC3CCN(Cc4ccc(O)cc4)C3)cc2)cc1 (some centres undefined),9.86%,4%,9.56%
Cc1cc(O)c(-c2ccc(S(=O)(=O)c3ccc(Cl)cc3)cc2)c(C)n1,0.09%,0.81%,1.44%
CC(=O)Nc1ccc(C(=O)Nc2cccc(-c3ccc(-c4nc5cc(F)ccc5[nH]4)cc3)c2)cn1,-1.01%,2.17%,0.38%
COc1cccc(CNC(=O)c2ccnc(-c3cccc(CN(C)C4CCN(C)CC4)c3)c2)c1,-0.04%,-0.18%,1.78%
CCCNCc1ccc(-c2ccc(CN(Cc3cnc(C)cn3)C(=O)/C=C/c3ccccc3C)cc2)nc1,2.17%,0.74%,0.97%
NC(=O)c1cnc2ccc(-c3cncs3)cc2c1Nc1ccc(F)c(Cl)c1,1.94%,2.75%,1.95%
COc1cc2cc(C(=O)Nc3ccccc3)c(N)nc2cc1OC,0.36%,1.61%,0.18%
Cc1ccc(NC(=O)NC2CCN(c3ccnc4cc(Cl)ccc34)CC2)cc1,9.02%,7.47%,8.65%
CC[C@H](C)CNC(=O)c1cncc(-c2ccc(CNC3Cc4ccccc4C3)cc2)c1,6.08%,6.72%,5.96%
CN1CCC[C@H]1COc1ccc(CN2CC[C@H](NC(=O)c3ccc(Cl)c(Cl)c3)C2)c2ccccc12,9.64%,8.86%,6.54%
CCCCc1cc(NCC)nc(Nc2ccc(OC)cc2)n1,20.3%,10.1%,5.43%
CS(=O)(=O)CCNCc1ccc(-c2ccc3ncnc(Nc4ccc(OCc5ccccc5)c(Cl)c4)c3c2)o1,-0.18%,-1.51%,-1.49%
Cc1cc(NC(=O)c2ccc(S(=O)(=O)N(Cc3ccccc3)C(C)C)cc2)no1,3.7%,3.18%,3.77%
COc1cc(OC)c(OC)cc1CN1CCC2(CC1)CN(Cc1ccc(Cl)c(Cl)c1)C(=O)O2,10.3%,9.41%,8.16%
O=C(NCc1ccco1)c1ccc(S(=O)(=O)c2ccc(Cl)cc2)cc1,0.13%,1.22%,0.06%
Fc1cc(CN2CCCC2)ccc1OCCCN1CCN(c2cccc(Cl)c2Cl)CC1,4.56%,5.47%,4.5%
CCCC(=O)Nc1ccc(OCCN(Cc2ccccc2OC(F)(F)F)c2ccc(C(F)(F)F)c(C#N)c2)cc1,3.46%,1.7%,2.31%
CS(=O)(=O)c1ccc(CCNCc2ccc(-c3ccc(CN(C(=O)c4ccco4)C4CCN(Cc5ccccc5)CC4)cc3)nc2)cc1,1.33%,0.67%,4.41%
Cc1[nH]c(C)c(-c2ccc(-c3ccc(C#N)cc3)nc2)c(=O)c1Br,9.47%,10.2%,6.23%
CN(C)CCOc1cc(NC(=O)Nc2ccc(Oc3ccccc3)cc2)ccc1I,1.79%,1.64%,-1.47%
CCOc1cc(C(=O)NC2CC(C)(C)N(C)C(C)(C)C2)ccc1-c1nc2cc(Cl)c(Cl)cc2[nH]1,5.59%,12.6%,7.12%
O=C(O)CCSc1ncnc2[nH]cnc12,-2.53%,-2.15%,-2.15%
Cc1ncsc1CCN1C(=O)CC2(C1=O)C(=O)N(Cc1ccccc1)c1ccc(Cl)cc12 (centres undefined),1.9%,2.58%,-1.17%
